Only some compounds are listed: those with a hit (about 2.8% of all), similar ones and a draw of the others.
MBNL1-CUG inh: MBNL1-poly(CUG) RNA binding inhibition; TR-FRET MBNL1-His/biotin-(CUG)12 binding, 665/545 ratio; Potency, µM (doses to about 57.5 µM), inactives show at the highest dose activity change, negative = inhibition, most hits filed as inhibitors; 280,000 tested, 0.036% active; AID 2675; active = well fitted inhibition curve with a large enough effect in the signal ratio, with a control signal flat, not every such curve was filed as active; inconclusive = small, poorly fitted or top-dose-only effect, or effect the other way, or a change in a side signal; inactive = no such curve, though single readings can be large or run the other way; the % refers to the signal ratio; also: potency is read from the fitted curve at half-maximal effect; % is scaled to controls: 0 for no effect and ±100 for the full control effect
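Ratiometric TR-FRET (665 over 545 nm, excitation 340 nm) tracks disruption of MBNL1-His/biotin-(CUG)12 complex after 60 min at room temperature, with compounds at 92 nM to 58 uM final.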
D3 ag: activates the human D3 dopamine receptor; D3R DiscoveRx beta-arrestin cells, luminescence, 90 min; AID 652048; 410,000 tested, 0.58% active; max activation, %; P35462; in the data active = max activation above about 30%; also: 0% is about no effect
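Agonist-mode cell screen: cells plated at 1500/well and incubated overnight at 37 °C, then exposed to library compounds for 90 min at 37 °C. Detection reagent was added for 30–60 min at room temperature, and luminescence was read.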
Integrin act MD: activates integrin-mediated alleviation for muscular dystrophy; Potency, µM (top dose mostly 38.3 µM), for the others: top-dose activation, usual class: activators; alpha7betagal myoblasts, beta-gal FDG fluorescence, 48 h; 350,000 tested, 0.064% active;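 also: potency is read from the fitted curve at half-maximal effect; 100% = response of the positive control SU9516; nearly all actives have a fitted effect of over 60% in size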
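alpha7betagal+/- myoblasts (passage 13, 250/well) treated 48 h at 37C with compounds at 1:260 dilution of DMSO stock. Lysed, then beta-galactosidase activity read as FDG fluorescence (ex 480/em 540) after 30 min, with pre-read for autofluorescence.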
D3 antag: antagonists of human D3 dopamine receptor; P35462; D3R cells, DiscoveRx beta-arrestin luminescence, antagonist mode; stronger effect = lower value; max response, negative = inhibition, %; 360,000 tested, 2.5% active; in the data active = max response below about -50%; inconclusive = no clear call, values can overlap the other calls; also: % is scaled to controls: 0 for no effect and ±100 for the full control effect
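Cells expressing the human receptor were seeded at 1500 cells/well, incubated overnight at 37 degrees C in 5% CO2, then exposed to library compounds with dopamine controls for 90 minutes at 37 degrees C before luminescent detection.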
CBFb-RUNX1 inh: blocks binding between human CBF-beta and RUNX1 | Q01196+Q13951 | AlphaScreen CBFb-His/RUNX1-biotin binding, biochemical | Potency, µM (doses to about 59.8 µM), inactives show at the highest dose activity, negative = inhibition, usual class: inhibitors | 230,000 tested, under 10 active | AID 1477; also: % of control where 0% means no effect
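AlphaScreen binding: CBFb-His and RUNX1-biotin (30 nM each) preincubated 20 min, compound added for 15 min, then nickel and streptavidin beads for 90 min, all at room temperature. Disruption of the interaction by any mechanism counts as activity.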
PTHR1 agonist: activates the human parathyroid hormone receptor PTHR1; Potency, µM (highest dose often 115 µM), for the others: at the top dose activation, usual class: activators; HEK293 GP2 PTHR1 cells, GloSensor cAMP luminescence, 1 h; 410,000 tested, 0.075% active; also: potency is read from the fitted curve at half-maximal effect; nearly all actives have a fitted effect of over 55% in size
Target sequence (Q03431 whole entry, looked up): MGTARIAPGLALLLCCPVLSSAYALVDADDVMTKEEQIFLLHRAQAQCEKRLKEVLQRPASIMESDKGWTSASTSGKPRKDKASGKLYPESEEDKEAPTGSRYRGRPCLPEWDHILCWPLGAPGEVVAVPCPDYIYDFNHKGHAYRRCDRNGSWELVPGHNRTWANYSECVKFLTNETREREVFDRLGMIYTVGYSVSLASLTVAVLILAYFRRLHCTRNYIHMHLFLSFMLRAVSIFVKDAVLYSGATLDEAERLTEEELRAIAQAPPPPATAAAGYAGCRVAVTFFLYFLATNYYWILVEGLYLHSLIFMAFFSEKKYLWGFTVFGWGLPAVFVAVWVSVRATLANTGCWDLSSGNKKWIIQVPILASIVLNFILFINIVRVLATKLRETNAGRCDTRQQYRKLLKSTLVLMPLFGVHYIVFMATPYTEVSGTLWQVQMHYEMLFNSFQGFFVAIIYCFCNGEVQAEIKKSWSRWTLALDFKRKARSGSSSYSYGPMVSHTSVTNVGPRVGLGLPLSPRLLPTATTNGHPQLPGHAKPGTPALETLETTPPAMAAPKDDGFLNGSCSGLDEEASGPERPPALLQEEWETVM
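HEK-293-derived GP2 cells expressing PTHR1 and a GloSensor cAMP reporter, 3,000/well, plated overnight, given luciferin plus IBMX (each 0.5 mM as added) for 1 h at 37 °C, then compound for 1 h at 37 °C. Luminescence was read after 15 min at room temperature.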
* marks the source's active call; other numbers are inactive results; i = inactive; ? = inconclusive; . = no result shown; ! = repeats disagree; [ ] = remark or other dose. Unless noted, calls follow the shape of the dose curve; as a rule, active = well fitted curve in the direction sought with a large enough effect; inconclusive = small, poorly fitted or top-dose-only effect, or another doubt; inactive = no such curve, though single readings can be large; an effect the other way counts as inactive or inconclusive.

SMILES	MBNL1-CUG inh	D3 ag	Integrin act MD	D3 antag	CBFb-RUNX1 inh	PTHR1 agonist
N#Cc1c(-c2ccccc2)[nH]c(=S)[nH]c1=O	0.0%	-0.5	6.0%	-60.4*	1.9%	-16.1%
Cc1ccc(-n2nc3c(c2NC(=O)c2cccs2)CS(=O)(=O)C3)cc1	1.0%	-2.8	-24.9%	-12.7	.	i
C[C@@H]1CN([C@@H](C)CO)C(=O)CCCn2nncc2CO[C@H]1CN(C)C(=O)c1ccc2ccn(C)c2c1	.	0.8	-6.8%	1.9	.	i
C(=C\c1ccccc1)/C=N/Nc1nc(N2CCCCC2)nc(N2CCCCC2)n1	-9.8%	1.7	-11.3%	9.7	0.6%	-1.4%[57.5 µM]
O=C(NC1CCN(Cc2ccccc2)CC1)c1cncc(Br)c1	-4.4%	-22.0	2.7%	-85.8*	4.4%	-20.6%
O=C(NCc1ccccc1)C1=C[C@H](c2csc3ccccc23)C[C@H](OCc2ccc(CO)cc2)O1	7.9%	-10.9	-30.7%	0.0	-8.7%	i
O=C(NCCC(F)(F)F)c1cccc2c(-c3ccc(F)c(F)c3)coc12	.	-0.7	.	0.0	.	-38.3%
CC(C)c1ccc2c(c1)C(N1CCN(C)CC1)Cc1cccnc1S2 (stereo not drawn)	.	-14.6	-56.2%	-104.3*	.	-4.2%
N#Cc1ccc(OCC(O)CS(=O)(=O)c2ccccc2)cc1 (stereo not drawn)	-3.7%	4.7	10µM*	4.8	3.2%	i
CCOC(=O)C1=CN(Cc2cccc(I)c2)S(=O)(=O)N(C)C1C (stereo not drawn)	.	-48.7	-0.7%	-66.5*	.	i
Cc1ccc(-n2nc3c(c2NC(=O)c2cccs2)CS(=O)(=O)C3)cc1C	-13.9%	-13.4	-13.4%	-65.5*	.	-22.6%
O=C(Nc1ccc2c(c1)OCCO2)C(CCc1ccccc1)N1CCC(Cc2ccccc2)CC1 (stereo not drawn)	.	-13.8	.	-69.1*	.	-2.2%
COc1cc(OC)cc(C(=O)N2CCN(C3CCN(Cc4ccccc4)CC3)CC2)c1	-3.4%	-6.1	-20.6%	-62.3*	-2.3%	-8.6%[57.5 µM]
N#CC(=Cc1ccc(-c2ccccc2)cc1)C(=O)c1ccccc1	.	1.4	.	21.7	.	i
CNC(=O)Cn1nc(-c2ccc(Cl)cc2)c2ccccc2c1=O	-4.1%	-4.7	37.2%	9.2	.	i
O=C(O)c1cn(-c2ccccc2)nc1-c1ccc(Cl)cc1	.	8.7	12.3%	-54.3*	.	i
COc1ccc(NCc2nc3ccccc3n2CCOc2ccccc2)cc1	-0.3%	-3.6	14.3%	-11.6	?	-20.1%
Cc1ccc(S(=O)(=O)c2c(N)n(-c3ccccc3)c3nc4ccccc4nc23)cc1	13.2%	-8.2	6.0%	-28.6	4.1%	-6.3%
Cc1ccccc1C(=O)N1CCC(C(=O)NN2C(=O)NC3(CCCCC3)C2=O)CC1	.	3.7	36.0%	0.6	.	?
C1=CC2CC1CC2CN1CCN(c2ccccc2)CC1 (stereo not drawn)	-1.4%	-9.3	-29.3%	-54.4*	-0.3%	i
C=Cc1ccc(Cn2c(C)c(C(=O)NCc3ccc4c(c3)OCCO4)sc2=O)cc1	.	-9.6	.	?	.	-4.9%
COc1ccccc1N=c1oc2cc(O)ccc2cc1C(=O)NCC1CCCO1 (stereo not drawn)	?	1.8	-16.9%	19.1	6.6%	-26.0%
CS(=O)(=O)c1ncc(Cl)c(C(=O)Nc2ccc(OC(F)F)cc2)n1	17.6%	-19.0	-55.6%	-151.6*	.	-65.0%
CCOc1ccc(NC(=O)CN2CCN(C(=O)c3ccco3)CC2)cc1S(=O)(=O)N1CCCC1	.	39.7*	5.7%	-9.3	.	i
COc1cc2c(cc1OC)C1N(CC2)C(=O)CCC12C(=O)CCCC2=O (stereo not drawn)	.	.	.	.	-7.3%	.
SMILES	MBNL1-CUG inh	D3 ag	Integrin act MD	D3 antag	CBFb-RUNX1 inh	PTHR1 agonist
O=C(NCCN1CCN(c2ccccc2)CC1)Nc1ccccc1Cl	-1.0%	6.6	-25.6%	-83.0*	.	-6.7%
Cc1ccc2c(c1)C(C)CC(C)(C)N2C(=O)CN1CCN(C)CC1 (stereo not drawn)	-12.1%	-22.7	-36.3%	-93.1*	6.7%	i
O=c1cc(CN2CCN(CCO)CC2)c2cc3c(cc2o1)CCC3	9.5%	-5.7	13.2%	?	1.6%	i
Nc1c(N2CCCC2)c2ccccc2oc1=O	20.4%	44.2*	8.1%	10.5	1.6%	i
O=[N+]([O-])c1ccc(-[n+]2ccc3ccccc3c2)c([N+](=O)[O-])c1	.	-46.3	-42.1%	-105.7*	.	-47.2%
COc1ccc(OCC(=O)Nc2cc(OC)ccc2N2CCCCC2)cc1	2.9%	35.8*	0.2%	24.8	.	-17.7%
CC(C)CC(NC(=O)c1ccc(Cl)cc1)C(=O)OCC(=O)c1ccc2c(c1)NC(=O)CO2 (stereo not drawn)	0.9%	20.4	-55.3%	-72.6*	-2.8%	-10.4%
O=C(O)[C@H]1/C(=C/CO)O[C@@H]2CC(=O)N21	.	4.3	.	.	.	.
CCOC(=O)C1CCC2(CC1)C(C#N)=C(N)Oc1n[nH]c(C)c12 (stereo not drawn)	-4.8%	4.6	4.3%	4.2	18.9%	-13.2%[57.5 µM]
O=C(c1ccc(Br)o1)N1CCN(C/C=C/c2ccccc2)CC1	-0.2%	-9.6	0.3%	-68.6*	-2.9%	-6.9%[57.5 µM]
O=C(NCCc1ccc(F)cc1)C(=O)NCC1CCCN1S(=O)(=O)c1cccs1 (stereo not drawn)	.	-3.0	2.8%	0.9	.	i
O=S(c1ccc2ccccc2c1)c1cnns1 (stereo not drawn)	3.5%	-9.2	-59.4%	-55.0*	-3.8%	-95.8%[57.5 µM]
CN(C)CCO[C@@H](c1ccc(Cl)cc1)c1ccccn1	8.6%	-9.3	4.7%	?	0.3%[21.7 µM]	i
Cc1ccccc1C(=O)c1cccn1CC(=O)NCCCN1CCc2ccccc2C1	-3.9%	-10.1	-27.0%	-50.8*	6.3%	i
Cc1ccn2c(CNCCCn3cccn3)c(C(=O)N3CCCCCC3)nc2c1	2.5%	-14.8	-2.3%	-58.1*	5.2%	i
O=C(c1nc2ccccn2c1CNCC1OCCc2ccccc21)N1CCOCC1 (stereo not drawn)	0.7%	-9.9	-15.3%	-26.3	5.6%	24.9%
Cn1cnc(S(=O)(=O)N2CCCCC2c2cc(C(=O)Nc3cccc4c3CCCC4)no2)c1 (stereo not drawn)	.	-7.1	.	-20.6	.	i
CCOC(=O)C1(CC2CC2)CCN(Cc2ccc(OC)cc2F)CC1	?	-18.0	-29.9%	-68.4*	2.4%	-18.8%
Cc1cc(N)n(-c2ccc(S(=O)(=O)c3ccc(C(C)C)cc3)cc2)n1	-3.6%	16.7	-19.5%	1.9	0.8%	-10.7%
CS/C(N)=N/N=C/c1ccc([N+](=O)[O-])cc1	?	-0.5	29.9%	-50.7*	-0.7%	-11.8%
Cc1ccc(-c2csc(NCCn3c(-c4ccncc4)nc4cc(C(F)(F)F)ccc43)n2)cc1	.	13.2	-16.7%	1.6	.	-28.9%
CCOC(=O)C1=C(C)NC(=O)CC1c1cc2c(cc1Br)OCO2 (stereo not drawn)	4.5%	4.0	-15.3%	-51.1*	0.3%	-20.5%[57.5 µM]
Cc1cc(C)n(-c2nc3ccccc3nc2Nc2ccc(Cl)cc2Cl)n1	.	57.6*	.	.	.	?
CN(CCNC(=O)CCCOc1cc(=O)n(C)c2ccccc12)Cc1ccccc1	-5.0%	-15.7	-13.8%	-92.5*	-3.1%	i

Source: PubChem BioAssay (National Center for Advancing Translational Sciences (NCATS))
